According to PubChem BioAssay (NCATS):
Inconclusive results are not listed. A call without a number means that no potency is given here. Activity calls are given as the source filed them. Calls come from the whole dose curve; as a rule, active = well fitted inhibition curve with a large enough effect; inconclusive = small, poorly fitted or top-dose-only effect; inactive = flat fitted curve, though single readings scatter.

Each compound was assayed against Glutathione peroxidase 1 (Homo sapiens) (UniProt P07203) (assay: Primary qHTS Assay for Inhibitors of Recombinant Selenoprotein Glutathione Peroxidase 1 (GPX1) (AID 1845191; note: nearly all actives have a fitted effect of over 65% in size)). Conditions: recombinant GPX1, GR-coupled NADPH fluorescence, 15 min; series mostly up to 27.7 µM.
Chain of Glutathione peroxidase 1 (Homo sapiens) (P07203 whole entry, looked up): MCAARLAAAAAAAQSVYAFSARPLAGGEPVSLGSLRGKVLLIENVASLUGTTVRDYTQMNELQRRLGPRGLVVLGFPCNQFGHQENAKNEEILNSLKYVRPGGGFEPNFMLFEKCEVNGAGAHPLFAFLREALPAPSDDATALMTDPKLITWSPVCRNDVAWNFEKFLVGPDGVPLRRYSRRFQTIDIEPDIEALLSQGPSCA
In short: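 NADPH consumption tracked by fluorescence at 340/450 nm between t=0 and t=15 min, room temperature. Final mix: 10 nM GPX1, 100 nM glutathione reductase, 1 mM GSH, 0.5 mM NADPH, 0.5 mM cumene hydroperoxide, 0.01% BSA; 30 min compound–enzyme preincubation.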

Row | Compound | Potency
1 | CC(C)=CCC[C@](C)(O[C@@H]1O[C@H](CO)[C@@H](O)[C@H](O)[C@H]1O)[C@H]1CC[C@]2(C)[C@@H]1[C@H](O)CC1[C@@]3(C)CC[C@H](O)C(C)(C)C3[C@@H](O[C@@H]3O[C@H](CO)[C@@H](O)[C@H](O)[C@H]3O[C@@H]3O[C@@H](C)[C@H](O)[C@@H](O)[C@H]3O)C[C@]12C (some centres undefined) | inactive
2 | O=C(C[C@@H]1C(C(=O)O)=CO[C@@H](O[C@@H]2O[C@H](CO)[C@@H](O)[C@H](O)[C@H]2O)/C1=C\CO)OCCc1ccc(O)cc1 | inactive
3 | CC1CCC2(C)CCC3(C)C(=CCC4C5(C)CCC(O)C(C)(C(=O)O)C5CCC43C)C2C1C (centres undefined) | inactive
4 | Cc1ccc(C)c(S(=O)(=O)n2cnc3ccccc32)c1 | inactive
5 | C=C1CC[C@H]2[C@@](C)(CCC(O)[C@@]2(C)CO)[C@@H]1/C=C/C(=C\C(=O)O)C(=O)O (some centres undefined) | inactive
6 | CCC(C)C(=O)O[C@H]1C[C@](C)(O)[C@]23OC(C)(C)[C@H](C[C@H](OC(=O)c4ccccc4)[C@]2(COC(C)=O)[C@H]1OC(=O)C(C)CC)[C@H]3OC(C)=O (some centres undefined) | inactive
7 | CC(=O)/C=C/C1(O)C(C)=CC(=O)CC1(C)C (centres undefined) | inactive
8 | CC1(C)CC[C@]2(C(=O)O)CC[C@]3(C)C(=CCC4[C@@]5(C)C[C@H](O)[C@H](O[C@@H]6O[C@H](CO)[C@@H](O)[C@H](O)[C@H]6O)[C@@](C)(CO)C5[C@H](O)C[C@]43C)[C@@H]2C1 (some centres undefined) | inactive
9 | C=C(CC/C=C(\C)C(=O)O)C1(O)CC=C(C)CC1 (centres undefined) | inactive
10 | O=C(Cc1ccc(Cl)cc1)Nc1cnccc1C(=O)O | inactive
11 | CC(C)(O)C1CCC2(C)CCCC(C)(O)C2C1 (centres undefined) | inactive
12 | CCC(C)C(=O)OC[C@H]1O[C@H](O[C@H]2O[C@H](CO)[C@@H](O)[C@H](O)[C@H]2O)[C@H](O)[C@@H](O)[C@@H]1O (some centres undefined) | inactive
13 | CC(=O)O[C@@H]1[C@H](O[C@@H]2O[C@H](CO)[C@@H](O)[C@H](O)[C@H]2O)[C@@H](O[C@@H]2O[C@@H](C)[C@H](O)[C@@H](O[C@@H]3O[C@H](CO)[C@@H](O)[C@H](O)[C@H]3O)[C@H]2O)[C@H](OC(=O)[C@]23CCC(C)(C)C[C@H]2C2=CCC4[C@@]5(C)C[C@H](O)[C@H](O[C@@H]6O[C@H](C(=O)O)[C@@H](O)[C@H](O)[C@H]6O)[C@@](C)(C(=O)O)C5CC[C@@]4(C)[C@]2(C)CC3)O[C@@H]1C (some centres undefined) | inactive
14 | COC(=O)C1=COC(O[C@@H]2O[C@H](COC(=O)/C=C/c3ccc(O)cc3)[C@@H](O)[C@H](O)[C@H]2O)C2C(CO)=CCC12 (some centres undefined) | inactive
15 | CC(=O)OC1CCC2(C)C(CCC3(C)C2CC=C2C4CC(C)(C)CCC4(C)CCC23C)C1(C)C(=O)O (centres undefined) | inactive
16 | C/C1=C\CC[C@]2(C)O[C@H]2C(=O)c2c(C)coc2C1 | inactive
17 | COC(=O)C1=CO[C@@H](O[C@@H]2O[C@H](CO)[C@@H](O)[C@H](O)[C@H]2O)[C@H]2[C@@H]1[C@H](O)C[C@]2(C)O | inactive
18 | C/C=C(\C)C(=O)OCC1OC(OCC2OC(OC3(CO)OC(CO)C(O)C3O)C(O)C(O)C2O)C(O)C(O)C1O (centres undefined) | inactive
19 | CC(C)C(NC(=O)c1ccc(O)cc1)C(=O)N1CCCC1C(=O)Nc1c(O)cccc1C(=O)O (centres undefined) | inactive
20 | Cc1c(F)cc(C(=O)NC2CC2)cc1-c1ccc(C(=O)NCC(C)(C)C)cn1 | inactive

Row | Compound | Potency
21 | O=C(OC[C@H]1O[C@H](O[C@]2(CO)O[C@H](CO)[C@@H](O)[C@@H]2O)[C@H](O)[C@@H](O)[C@@H]1O)c1ccc(O)cc1 | inactive
22 | CSC(=O)OCC1=C[C@@H]2OC(=O)C3=CO[C@@H](O[C@@H]4O[C@H](CO)[C@@H](O)[C@H](O)[C@H]4O)[C@H]1[C@@H]32 | inactive
23 | C=C(C(=O)OC)[C@]12O[C@@](C)(CC[C@@]3(O)/C(=C\C)C(=O)O[C@]3(C)C[C@@H]1OC(=O)C(CO)CN1CCCC1C(=O)O)CC2=O (some centres undefined) | inactive
24 | CC1OC(OC2CCC3(C)C(CCC4(C)C3C=CC35OCC6(CCC(C)(C)CC63)CCC45C)C2(C)CO)C(OC2OC(CO)C(O)C(O)C2O)C(O)C1OC1OC(CO)C(O)C(O)C1O (centres undefined) | inactive
25 | C=C[C@]1(C)C[C@@H](OC(=O)CSC2C[C@H]3CC[C@@H](C2)N3C)[C@]2(C)[C@H](C)CC[C@]3(CCC(=O)[C@H]32)[C@@H](C)[C@@H]1O (some centres undefined) | inactive
26 | N#CC1C(=O)N=C(c2cc(Cl)ccc2O)C=C1c1cc(OCc2ccccc2)cc(OCc2ccccc2)c1 (centres undefined) | inactive
27 | C/C=C(\C)C(=O)OCC1OC(OC2OC(CO)C(O)C(O)C2O)C(O)C(O)C1O (centres undefined) | inactive
28 | FC(F)(F)Oc1ccc(-c2ccc3nnc(C(F)(F)F)n3c2)cc1 | inactive
29 | C/C(=C\C(=O)C(C)C1CCC2C3=C(CCC21C)C1(C)CCC(=O)C(C)(C)C1(O)CC3)C(C)(C)O (centres undefined) | inactive
30 | CC(C)c1ccc2c(c1)[C@H](O)CC1[C@@](C)(C(=O)O)CCC[C@]21C (some centres undefined) | inactive
31 | O=c1[nH]ccc2nc(-c3ccc(CN4CCC(c5nc(-c6ccccn6)n[nH]5)CC4)cc3)c(-c3ccccc3)cc12 | inactive
32 | C=C(C)C1CCC2(C(=O)OC3OC(COC4OC(CO)C(O)C(O)C4O)C(OC4OC(C)C(O)C(O)C4O)C(O)C3O)CCC3(C(=O)O)C(CCC4C5(C)CCC(=O)C(C)(C)C5CCC43C)C12 (centres undefined) | inactive
33 | C/C=C1/[C@H](O[C@@H]2O[C@H](CO)[C@@H](O)[C@H](O)[C@H]2O)OC=C2C(=O)O[C@@H]3C[C@@H](C(C)CO)[C@H](COC(=O)C[C@H]21)[C@H]3C (some centres undefined) | inactive
34 | O=C(CCc1ccccc1)c1c(O)c([C@@H]2O[C@H](CO)[C@@H](O)[C@H](O)[C@H]2O)c(O)c([C@@H]2O[C@H](CO)[C@@H](O)[C@H](O)[C@H]2O)c1O | inactive
35 | C/C(=C\CCC(C)(C)O)CCO[C@@H]1O[C@H](CO[C@@H]2O[C@@H](C)[C@H](O)[C@@H](O)[C@H]2O)[C@@H](O)[C@H](O)[C@H]1O | inactive
36 | CCC/C=C/C=C/C1CC(O)C(O)C(=O)C1CO (centres undefined) | inactive
37 | C[C@@H](c1ccccc1)N(C(N)=NC#N)c1cccc2ncccc12 | inactive
38 | COC(=O)CCC1(C)C(C(C)(C)O)C(O)CC2(C)Oc3c(C)c4c(c(OC)c3CC21)C(=O)OC4 (centres undefined) | inactive
39 | O=C(C[C@@H]1C(C(=O)O)=CO[C@@H](O[C@@H]2O[C@H](CO)[C@@H](O)[C@H](O)[C@H]2O)/C1=C\CO)OCCc1ccc(O)c(O)c1 | inactive
